# From PubChem BioAssay (Tox21)
# Results filed as inconclusive are left out. A call without a number means that no potency is given here. The source made the active and inactive calls. The call rests on the fitted dose curve; in most records, active means well fitted activation curve with a large enough effect in the repeat runs; inconclusive means weak or mixed curves; inactive means no such curve, though single readings can be large or run the other way.
# Test: qHTS assay for small molecules that induce genotoxicity in human embryonic kidney cells expressing luciferase-tagged ATAD5 (AID 651632); further: nearly all actives have a fitted effect of over 15% in size
# Conditions: HEK293T ATAD5-luciferase induction, 16 h; series mostly up to 83.3 µM
# From the text: U.S. Tox21 Program National Center for Advancing Translational Sciences [NCATS] NIH Chemical Genomics Center [NCGC] U.S. Environmental Protection Agency [EPA] National Institutes of Environmental Health Sciences [NIEHS] National Toxicology Program [NTP] U.S. Food and Drug Administration [FDA] Tox21 Assay Overview: As cancer cells divide rapidly and during every cell division they need to duplicate their genome by DNA replication. The failure to do so results in the cancer cell death. Based on this concept, many chemotherapeutic agents were developed but have limitations such as low efficacy and severe side effects etc. A new cell based assay was developed to find the compounds that effectively block DNA replication either by directly damaging DNA or by inhibiting other cellular mechanisms. Enhanced Level of Genome Instability Gene 1 (ELG1; human ATAD5) protein levels increase in response to various types of DNA damage. Using a luciferase reporter-gene tagged with ATAD5, a cell-based assay [developed by Kyungjae Myung, NHGRI, NIH] was used to measure the induction of ATAD5 in human embryonic kidney cells (HEK293T). So, increase in luciferase activity can be used to identify the compounds that cause genetic stress.
# Tox21 Assay Protocol Summary: For genotoxicity screening, 2,000 cells in 5 uL/well were dispensed into white, solid-bottom 1536-well plates using a Multidrop Combi (Thermo Scientific) dispenser. Following transfer of 23 nL compound or DMSO vehicle by a pin tool, the plates were incubated 16 hr at 37C and 5% CO2. 5 ul Amplite (AAT Bioquest, Inc.) was then added to each plate and following 30 min incubation at room temperature, luciferase activity was quantified on a ViewLux CCD-based plate reader.
row,Compound,Potency
1,CN(C)C(=O)Oc1cccc([N+](C)(C)C)c1,inactive
2,Cc1ccnc(NS(=O)(=O)c2ccc(N)cc2)n1,inactive
3,CCCCN(CCC(=O)OCC)C(C)=O,inactive
4,O=C(O)CC(C(=O)O)S(=O)(=O)O (stereo not given),inactive
5,Nc1ccn([C@@H]2O[C@H](CO)[C@@H](O)C2(F)F)c(=O)n1,inactive
6,CCOc1ccc2nc(S(N)(=O)=O)sc2c1,inactive
7,CO/N=C(\C(=O)N[C@@H]1C(=O)N2C(C(=O)O)=C(CSc3nc(=O)c(O)nn3C)CS[C@H]12)c1csc(N)n1,inactive
8,CC(C)CC(C)(N)C#N (stereo not given),inactive
9,CCOC(=O)COC(=O)c1ccccc1C(=O)OCC,inactive
10,c1ccc(CCc2ccccc2)cc1,inactive
11,CC(COc1ccccc1)NN (stereo not given),inactive
12,CC(=O)NC(=O)c1ccccc1O,inactive
13,NC(=O)N1c2ccccc2CC(=O)c2ccccc21,inactive
14,CCCc1ncc(C[n+]2ccccc2C)c(N)n1,inactive
15,CC(=O)c1ccc2ccccc2c1,inactive
16,CC(=O)O[C@@]12CO[C@@H]1C[C@H](O)[C@@]1(C)C(=O)[C@H](O)C3=C(C)[C@@H](OC(=O)[C@H](O)[C@@H](NC(=O)OC(C)(C)C)c4ccccc4)C[C@@](O)([C@@H](OC(=O)c4ccccc4)[C@H]21)C3(C)C,inactive
17,C[N+]12CCC(CC1)C(OC(=O)C(O)(c1ccccc1)c1ccccc1)C2 (stereo not given),inactive
18,CCCCCC(C)N (stereo not given),inactive
19,CC(C)c1ccc2ncccc2c1,inactive
20,C=CCOCC(O)CO (stereo not given),inactive

row,Compound,Potency
1,CC(C)(C)C(=O)Oc1ccc(S(=O)(=O)Nc2ccccc2C(=O)NCC(=O)O)cc1,inactive
2,COc1cc(C)nc(-n2nc(C)cc2OC)n1,inactive
3,CC(C#N)(CCC(=O)O)N=NC(C)(C#N)CCC(=O)O (stereo not given),inactive
4,COC(=O)C1=C(C)NC(C)=C(C(=O)OC(C)C)C1c1cccc2nonc12 (stereo not given),inactive
5,CC[N+](CC)(CC(=O)Nc1c(C)cccc1C)Cc1ccccc1 (tested in a mixture with another compound),inactive
6,O=C(O)CNC(=O)c1ccccc1,inactive
7,NCCCC[C@H](N[C@@H](CCc1ccccc1)C(=O)O)C(=O)N1CCC[C@H]1C(=O)O,inactive
8,CC(C)(N)C#N,inactive
9,C=CC(C)(CCC=C(C)C)OC(=O)CC (stereo not given),inactive
10,C[C@H]1C[C@H]2[C@@H]3CCC4=CC(=O)C=C[C@]4(C)[C@H]3C(=O)C[C@]2(C)[C@@]1(O)C(=O)CO,inactive
11,CO[Si](C)(OC)c1ccccc1,inactive
12,CC1OC1C1CCC2(C)OC2C1 (stereo not given),inactive
13,COc1cc(C(=O)OC(COCCC(C)C)CN2CCOCC2)cc(OC)c1OC (stereo not given),inactive
14,CC(=O)Nc1ccc(OCC(O)CNC(C)C)cc1 (stereo not given),inactive
15,CCCCc1nc(Cl)c(CO)n1Cc1ccc(-c2ccccc2-c2nn[nH]n2)cc1,inactive
16,CC[N+](CC)(CC)CCOc1cccc(OCC[N+](CC)(CC)CC)c1OCC[N+](CC)(CC)CC,inactive
17,CO[C@@]1(NC(=O)CSC[C@@H](N)C(=O)O)C(=O)N2C(C(=O)O)=C(CSc3nnnn3C)CS[C@@H]21,inactive
18,CC(C)NNC(=O)c1ccncc1,inactive
19,CC1(C)[C@@H]2CC[C@@]1(C)[C@H](O)C2,inactive
20,CC(CC=O)CC(C)(C)C (stereo not given),inactive
